Experimental findings from PubChem BioAssay (EPA / NIEHS) are described below.

A word on the AC50: it is the concentration giving half of the maximal activity seen.

The structures appear in SMILES notation. Results filed as inconclusive are left out. Calls of active or inactive are those of the source. The calls were made as follows, unless noted: active = hit-call score of the fitted dose curve at least 0.9, where 1 is the maximum; inconclusive = response in the unintended direction; inactive = score below 0.9.

Test [1] can be described thus: ATG_TCF_b_cat_CIS: Attagene CIS-FACTORIAL HepG2 Assay for human T-Cell-Factor with beta-catenin (TCF/b-cat) (AID 2282965; active = hit-call score of the fitted dose curve at least 0.9, where 1 is the maximum; inactive = score below 0.9). The conditions noted are these: HepG2 TCF/beta-catenin cis-reporter transcription, actives raise or lower the signal. The method in brief: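 Endogenous TCF/LEF activity read as reporter transcript level via RT-PCR and capillary electrophoresis fluorescence in transfected HepG2, 24 h exposure; gain or loss of signal fitted against DMSO controls.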

A short description of test [2]: ATG_TAL_CIS: Attagene CIS-FACTORIAL HepG2 Assay for human TAL Basal Promoter (AID 2282966; active = hit-call score of the fitted dose curve at least 0.9, where 1 is the maximum; inactive = score below 0.9;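 also: background control endpoint measuring basal TAL promoter reporter mRNA not a specific factor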). The conditions noted are these: HepG2 Attagene cis-factorial TAL promoter reporter; actives raise or lower the signal. In short, it runs like this:
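Human hepatoma HepG2 cells, transfected with promoter-regulated reporter units, were treated 24 h. Reporter transcript levels, measured through RT-PCR and capillary electrophoresis, were fitted for gain or loss relative to DMSO.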

Test [3] in a line: ATG_TGFb_CIS: Attagene CIS-FACTORIAL HepG2 Assay for human Transforming Growth Factor (TGF) (AID 2282967; active = hit-call score of the fitted dose curve at least 0.9, where 1 is the maximum; inactive = score below 0.9). The conditions noted are these: HepG2 Attagene CIS TGFb reporter, mRNA transcription; actives raise or lower the signal. In short, it runs like this: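 Liver HepG2 line, cis-factorial reporter panel, 24 h dosing. Quantitation: RT-PCR products labeled with 6-FAM, cut with HpaI, resolved by capillary electrophoresis; DMSO-referenced bidirectional analysis.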

The target of test [4] is Estrogen receptor (Homo sapiens) (UniProt P03372). The test can be described thus: ATG_ERa_TRANS: Attagene TRANS-FACTORIAL HepG2 Assay for human Estrogen Receptor alpha (ERa) (AID 2282970). The conditions noted are these: HepG2 Attagene TRANS ERa GAL4 reporter, mRNA. In short, it runs like this: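 Signal derives from fluorescence of labelled reporter PCR fragments separated by capillary electrophoresis. HepG2 cells transiently carrying multiple GAL4-UAS reporter units were treated 24 hours, and induction above DMSO baseline was fitted as activity.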
Chain of Estrogen receptor (Homo sapiens) (P03372 whole entry, looked up, the tested form may be a part): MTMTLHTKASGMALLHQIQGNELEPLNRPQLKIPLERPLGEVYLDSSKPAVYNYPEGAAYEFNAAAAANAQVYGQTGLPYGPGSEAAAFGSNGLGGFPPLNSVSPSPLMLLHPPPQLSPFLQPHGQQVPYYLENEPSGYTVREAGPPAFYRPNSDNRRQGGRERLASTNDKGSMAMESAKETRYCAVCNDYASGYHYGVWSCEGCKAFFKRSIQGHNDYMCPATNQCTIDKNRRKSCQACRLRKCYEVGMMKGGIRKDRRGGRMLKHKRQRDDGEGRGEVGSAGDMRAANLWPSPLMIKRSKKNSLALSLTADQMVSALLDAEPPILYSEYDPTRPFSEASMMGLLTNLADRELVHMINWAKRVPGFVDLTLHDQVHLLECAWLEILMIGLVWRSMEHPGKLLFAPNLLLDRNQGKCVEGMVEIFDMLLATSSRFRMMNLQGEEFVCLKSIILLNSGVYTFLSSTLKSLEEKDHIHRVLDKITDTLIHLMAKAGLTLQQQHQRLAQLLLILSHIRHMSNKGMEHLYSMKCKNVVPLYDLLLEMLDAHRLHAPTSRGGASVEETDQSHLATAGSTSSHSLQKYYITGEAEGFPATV

Test [5] deals with X-box-binding protein 1 (Homo sapiens) (UniProt P17861). The test can be described thus: ATG_Xbp1_CIS: Attagene CIS-FACTORIAL HepG2 Assay for human X-box Binding Protein 1 (XBP1) (AID 2282972; active = hit-call score of the fitted dose curve at least 0.9, where 1 is the maximum; inactive = score below 0.9). The conditions noted are these: HepG2 XBP1 cis-element reporter, Attagene multiplex; actives raise or lower the signal. In short, it runs like this: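 Changes in reporter transcript abundance, read by RT-PCR and capillary electrophoresis, reflect endogenous transcription factor activity. Transfected HepG2 cells received compound for 24 hours; DMSO defined baseline for bidirectional analysis.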
Chain of X-box-binding protein 1 (Homo sapiens) (P17861 whole entry, looked up): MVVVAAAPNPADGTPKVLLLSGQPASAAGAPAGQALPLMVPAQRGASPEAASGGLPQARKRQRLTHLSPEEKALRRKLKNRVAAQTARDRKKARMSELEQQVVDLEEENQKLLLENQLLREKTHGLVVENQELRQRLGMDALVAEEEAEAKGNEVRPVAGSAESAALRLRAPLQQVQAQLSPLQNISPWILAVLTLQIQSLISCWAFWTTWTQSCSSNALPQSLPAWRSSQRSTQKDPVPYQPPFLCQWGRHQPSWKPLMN

Test [6] is described as follows: ATG_GAL4_TRANS: Attagene TRANS-FACTORIAL HepG2 Assay for GAL4 (Internal Marker) (AID 2282976). The conditions noted are these: HepG2 Attagene TRANS GAL4 internal marker reporter. In short, it runs like this: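 Liver HepG2 line bearing multiplexed GAL4-UAS reporter constructs; 24 h chemical treatment. Transcripts were quantified as fluorescent fragments on capillary electrophoresis after RT-PCR and HpaI cut, with activity fitted upward from DMSO.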

Test [7] in a line: ATG_M_06_TRANS: Attagene TRANS-FACTORIAL HepG2 Assay for M06 Transcription Factor (Internal Marker) (AID 2282983). The conditions noted are these: HepG2 Attagene TRANS M06 internal marker reporter. The method in brief: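 Multi-reporter-transfected HepG2, 24 h treatment; reporter transcripts quantified via RT-PCR, primer-extension labelling and CE. DMSO-normalized gain-of-signal fit.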

Test [8] is described as follows: ATG_M_32_TRANS: Attagene TRANS-FACTORIAL HepG2 Assay for M32 Transcription Factor (Internal Marker) (AID 2282984). The conditions noted are these: HepG2 Attagene TRANS M32 internal marker reporter. In short, it runs like this:
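Cell-based TRANS-format assay in HepG2: exogenous chimeric GAL4 reporter units transiently expressed, compounds applied 24 h. Reporter mRNA detected by RT-PCR plus capillary electrophoresis; this readout is an internal background marker.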

Test [9] addresses Nuclear receptor subfamily 4 group A member 2 (Homo sapiens) (UniProt P43354). The test can be described thus: ATG_NURR1_TRANS: Attagene TRANS-FACTORIAL HepG2 Assay for human Nuclear Receptor Related Protein 1 (NURR1) (AID 2282985). The conditions noted are these: HepG2 Attagene TRANS reporter, mRNA readout. In short, it runs like this: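 Measures transcriptional activation by an exogenous NR-Gal4 chimera in transfected HepG2 liver cells. After 24 h, reporter RNA is reverse-transcribed, amplified and resolved by capillary electrophoresis; DMSO defines baseline.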

Test [10] deals with Nuclear receptor subfamily 1 group I member 3 (Homo sapiens) (UniProt Q14994). The test can be described thus: ATG_CAR_TRANS: Attagene TRANS-FACTORIAL HepG2 Assay for human Constitutive Androstane Receptor (CAR) (AID 2282969).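 Also: activators raise reporter mRNA above DMSO so AC50 marks induction.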 The conditions noted are these: HepG2 Attagene TRANS-FACTORIAL CAR reporter. In short, it runs like this: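 Signal is reporter mRNA induction relative to DMSO, measured 24 h after dosing by RT-PCR with fluorescent primer extension and capillary electrophoresis. Human HepG2 liver cells carried transiently transfected chimeric NR-Gal4/GAL4-UAS reporter constructs.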
Chain of Nuclear receptor subfamily 1 group I member 3 (Homo sapiens) (Q14994 whole entry, looked up, the tested form may be a part): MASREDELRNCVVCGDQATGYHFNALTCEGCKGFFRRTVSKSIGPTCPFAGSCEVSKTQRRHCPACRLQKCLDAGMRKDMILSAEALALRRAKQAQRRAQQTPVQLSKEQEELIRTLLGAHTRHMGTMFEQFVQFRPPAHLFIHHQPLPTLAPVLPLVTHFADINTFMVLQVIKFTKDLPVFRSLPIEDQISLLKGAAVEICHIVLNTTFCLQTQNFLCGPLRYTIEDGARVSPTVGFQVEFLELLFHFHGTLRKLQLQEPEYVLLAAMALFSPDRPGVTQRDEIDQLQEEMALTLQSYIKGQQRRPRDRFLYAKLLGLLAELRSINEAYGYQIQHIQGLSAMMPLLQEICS

Test [11] deals with Glucocorticoid receptor (Homo sapiens) (UniProt P04150). Description: ATG_GR_TRANS: Attagene TRANS-FACTORIAL HepG2 Assay for human Glucocorticoid Receptor (GR) (AID 2282978).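 Also: activators score as hits since higher reporter transcript over DMSO is fitted.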 The conditions noted are these: HepG2 Attagene TRANS GR reporter, mRNA transcription. In short, it runs like this: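 HepG2 cells transiently transfected with GAL4-UAS reporter units and exogenous GR-Gal4 chimera, dosed 24 h. Reporter mRNA by RT-PCR, FAM labeling, HpaI digest and capillary electrophoresis; gain-of-signal fit versus DMSO.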
Chain of Glucocorticoid receptor (Homo sapiens) (P04150 whole entry, looked up, the tested form may be a part): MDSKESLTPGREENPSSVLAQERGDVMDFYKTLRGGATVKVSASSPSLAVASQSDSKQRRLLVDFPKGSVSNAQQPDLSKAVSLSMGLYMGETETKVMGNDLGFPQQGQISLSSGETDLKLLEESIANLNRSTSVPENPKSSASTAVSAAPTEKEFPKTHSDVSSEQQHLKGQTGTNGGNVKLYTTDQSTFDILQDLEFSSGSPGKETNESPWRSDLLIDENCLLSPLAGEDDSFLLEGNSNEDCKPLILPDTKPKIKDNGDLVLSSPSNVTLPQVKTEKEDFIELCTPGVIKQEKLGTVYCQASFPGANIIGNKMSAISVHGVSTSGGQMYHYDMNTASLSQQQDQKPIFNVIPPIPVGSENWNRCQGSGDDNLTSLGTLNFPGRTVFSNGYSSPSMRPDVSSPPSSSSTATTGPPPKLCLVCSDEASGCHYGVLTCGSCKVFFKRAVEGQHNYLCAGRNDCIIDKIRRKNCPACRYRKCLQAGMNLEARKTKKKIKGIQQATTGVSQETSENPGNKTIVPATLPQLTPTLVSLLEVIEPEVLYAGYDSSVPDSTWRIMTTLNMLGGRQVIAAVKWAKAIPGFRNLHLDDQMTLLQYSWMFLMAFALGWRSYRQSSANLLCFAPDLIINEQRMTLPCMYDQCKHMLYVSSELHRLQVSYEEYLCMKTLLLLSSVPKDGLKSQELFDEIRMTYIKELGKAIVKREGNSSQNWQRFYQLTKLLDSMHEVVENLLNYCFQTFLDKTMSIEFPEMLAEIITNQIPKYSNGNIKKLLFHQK

Test [12] deals with Bile acid receptor (Homo sapiens) (UniProt Q96RI1). The test can be described thus: ATG_FXR_TRANS: Attagene TRANS-FACTORIAL HepG2 Assay for Farnesoid X Receptor (FXR) (AID 2282979).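 Also: hits raise reporter mRNA above DMSO so AC50 marks FXR activation.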 The conditions noted are these: HepG2 Attagene TRANS FXR-GAL4 reporter transcription. In short, it runs like this: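 After 24 h chemical treatment of transfected HepG2 cells, GAL4-UAS reporter transcripts driven by an exogenous FXR-GAL4 fusion were measured by RT-PCR and capillary electrophoresis. Increases over DMSO were fitted.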
Chain of Bile acid receptor (Homo sapiens) (Q96RI1 whole entry, looked up, the tested form may be a part): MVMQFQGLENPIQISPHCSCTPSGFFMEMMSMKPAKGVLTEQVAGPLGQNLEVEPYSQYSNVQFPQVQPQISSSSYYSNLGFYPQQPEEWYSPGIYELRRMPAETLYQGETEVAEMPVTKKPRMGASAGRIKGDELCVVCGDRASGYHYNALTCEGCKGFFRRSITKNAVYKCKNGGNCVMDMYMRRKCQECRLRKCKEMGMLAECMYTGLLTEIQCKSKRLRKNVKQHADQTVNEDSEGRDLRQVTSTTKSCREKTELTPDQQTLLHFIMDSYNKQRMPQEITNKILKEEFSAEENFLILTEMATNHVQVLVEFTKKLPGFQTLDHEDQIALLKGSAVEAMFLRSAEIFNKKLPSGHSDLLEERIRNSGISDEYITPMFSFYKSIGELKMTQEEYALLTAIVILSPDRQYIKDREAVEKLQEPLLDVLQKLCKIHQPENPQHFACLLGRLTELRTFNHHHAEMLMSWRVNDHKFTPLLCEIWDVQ

Test [13] deals with Androgen receptor (Homo sapiens) (UniProt P10275). Description: ATG_AR_TRANS: Attagene TRANS-FACTORIAL HepG2 Assay for human Androgen Receptor (AR) (AID 2282973). The conditions noted are these: HepG2 Attagene TRANS-FACTORIAL AR reporter transcription. The method in brief: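 Chimeric nuclear receptor–Gal4 activity was assessed in human HepG2 hepatocytes after 24 h chemical dosing. Induced reporter mRNA was detected via labelled RT-PCR fragments on capillary electrophoresis, and gain of signal was analysed against DMSO.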

The nature of test [14]: ATG_VDRE_CIS: Attagene CIS-FACTORIAL HepG2 Assay for human Vitamin D Receptor Element (VDRE) (AID 2282968; active = hit-call score of the fitted dose curve at least 0.9, where 1 is the maximum; inactive = score below 0.9). The conditions noted are these: HepG2 VDRE cis-reporter transcription, actives raise or lower the signal. In short, it runs like this:
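Measures endogenous factor activity through cis-element-driven reporter transcripts in transiently transfected HepG2. Cells are treated 24 h; reporter mRNA is quantified by RT-PCR and capillary electrophoresis; fitting is bidirectional.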

The target of test [15] is Steroid hormone receptor ERR1 (Homo sapiens) (UniProt P11474). The test can be described thus: ATG_ERRa_TRANS: Attagene TRANS-FACTORIAL HepG2 Assay for human Estrogen-Related Receptor alpha (ERRa) (AID 2282971). The conditions noted are these: HepG2 Attagene TRANS reporter, ERRa transactivation. The method in brief:
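Signal gain relative to DMSO for an ERRa-Gal4 chimeric receptor, read as reporter mRNA by RT-PCR/capillary electrophoresis. Human HepG2 liver cells, transient multiplex reporter transfection, 24 h chemical exposure.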

Test [16] can be described thus: ATG_M_19_TRANS: Attagene TRANS-FACTORIAL HepG2 Assay for M19 Transcription Factor (Internal Marker) (AID 2282974). The conditions noted are these: HepG2 Attagene TRANS-FACTORIAL M19 internal marker reporter. The method in brief:
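HepG2 transiently transfected with GAL4-UAS multiplex reporter constructs, exposed 24 h; reporter RNA quantified by RT-PCR, 6-FAM labeling, HpaI digestion and capillary electrophoresis; internal background marker fitted upward versus DMSO.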

Test [17] has as its target Estrogen-related receptor gamma (Homo sapiens) (UniProt P62508). Description: ATG_ERRg_TRANS: Attagene TRANS-FACTORIAL HepG2 Assay for human Estrogen-Related Receptor gamma (ERRg) (AID 2282977).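 Also: hits increase reporter signal over DMSO so potencies reflect activators.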 The conditions noted are these: HepG2 Attagene TRANS reporter, ERRg transactivation. In short, it runs like this:
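Exogenous NR-Gal4 chimera activity was assessed in HepG2 cells bearing transfected GAL4-UAS reporters. After 24 h dosing, total RNA underwent RT-PCR, fluorescent primer extension and HpaI digestion before capillary electrophoresis, with gain of signal scored against DMSO.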

Test [18] concerns the target Oxysterols receptor LXR-beta (Homo sapiens) (UniProt P55055). The test can be described thus: ATG_LXRb_TRANS: Attagene TRANS-FACTORIAL HepG2 Assay for human Liver X Receptor beta (LXRb) (AID 2282981). The conditions noted are these: HepG2 Attagene TRANS GAL4-LXRb reporter, mRNA. In short, it runs like this:
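After 24 h of chemical treatment, transfected HepG2 cells yield total RNA; reporter cDNA is PCR-amplified, FAM-labelled, HpaI-cut and run on capillary electrophoresis. Signal reflects chimeric LXRb-Gal4 activity on GAL4-UAS reporters.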

Test [19] deals with Hepatocyte nuclear factor 4-alpha (Homo sapiens) (UniProt P41235). The test can be described thus: ATG_HNF4a_TRANS: Attagene TRANS-FACTORIAL HepG2 Assay for human Hepatocyte Nuclear Factor 4 alpha (HNF4a) (AID 2282982). The conditions noted are these: HepG2 HNF4a transactivation reporter, mRNA readout. In short, it runs like this: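 Multiplexed reporter assay: transfected HepG2, 24 h exposure, total RNA → oligo(dT) RT → PCR → 6-FAM extension → HpaI digest → CE fluorescence. DMSO = negative control.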
Chain of Hepatocyte nuclear factor 4-alpha (Homo sapiens) (P41235 whole entry, looked up): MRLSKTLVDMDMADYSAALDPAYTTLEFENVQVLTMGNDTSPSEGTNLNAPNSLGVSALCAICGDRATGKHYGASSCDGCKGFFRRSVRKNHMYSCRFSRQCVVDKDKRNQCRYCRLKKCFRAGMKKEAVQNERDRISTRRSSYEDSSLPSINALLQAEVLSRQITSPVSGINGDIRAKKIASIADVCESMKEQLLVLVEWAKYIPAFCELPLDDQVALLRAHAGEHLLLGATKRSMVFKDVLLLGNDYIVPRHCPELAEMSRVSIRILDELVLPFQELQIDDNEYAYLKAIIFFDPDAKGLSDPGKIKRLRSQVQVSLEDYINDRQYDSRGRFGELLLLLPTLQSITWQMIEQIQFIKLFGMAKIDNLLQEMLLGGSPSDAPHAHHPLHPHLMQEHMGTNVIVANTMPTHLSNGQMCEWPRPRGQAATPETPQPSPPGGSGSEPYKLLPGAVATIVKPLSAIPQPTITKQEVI

The target in test [20] is Oxysterols receptor LXR-alpha (Homo sapiens) (UniProt Q13133). The test can be described thus: ATG_LXRa_TRANS: Attagene TRANS-FACTORIAL HepG2 Assay for human Liver X Receptor alpha (LXRa) (AID 2282980). The conditions noted are these: HepG2 Attagene TRANS reporter, LXRa transactivation. In short, it runs like this: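 In this multiplexed TRANS system, compounds act on HepG2 cells carrying GAL4-UAS reporter units and a receptor-GAL4 fusion for 24 h. Induced reporter RNA is amplified, fluorescently labelled and sized by capillary electrophoresis, with DMSO as baseline.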

Chain of Steroid hormone receptor ERR1 (Homo sapiens) (P11474 whole entry, looked up, the tested form may be a part): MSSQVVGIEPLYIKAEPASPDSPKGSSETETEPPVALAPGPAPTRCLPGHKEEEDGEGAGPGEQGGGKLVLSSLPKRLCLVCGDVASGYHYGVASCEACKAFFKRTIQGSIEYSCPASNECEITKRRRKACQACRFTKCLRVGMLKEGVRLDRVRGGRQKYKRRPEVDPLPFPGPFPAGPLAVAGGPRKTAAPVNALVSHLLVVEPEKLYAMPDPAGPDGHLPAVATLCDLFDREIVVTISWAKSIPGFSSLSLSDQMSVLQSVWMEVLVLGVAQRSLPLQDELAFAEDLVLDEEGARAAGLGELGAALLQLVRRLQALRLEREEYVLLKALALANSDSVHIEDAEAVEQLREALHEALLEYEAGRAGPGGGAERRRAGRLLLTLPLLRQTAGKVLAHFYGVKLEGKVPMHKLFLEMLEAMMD
Chain of Estrogen-related receptor gamma (Homo sapiens) (P62508 whole entry, looked up, the tested form may be a part): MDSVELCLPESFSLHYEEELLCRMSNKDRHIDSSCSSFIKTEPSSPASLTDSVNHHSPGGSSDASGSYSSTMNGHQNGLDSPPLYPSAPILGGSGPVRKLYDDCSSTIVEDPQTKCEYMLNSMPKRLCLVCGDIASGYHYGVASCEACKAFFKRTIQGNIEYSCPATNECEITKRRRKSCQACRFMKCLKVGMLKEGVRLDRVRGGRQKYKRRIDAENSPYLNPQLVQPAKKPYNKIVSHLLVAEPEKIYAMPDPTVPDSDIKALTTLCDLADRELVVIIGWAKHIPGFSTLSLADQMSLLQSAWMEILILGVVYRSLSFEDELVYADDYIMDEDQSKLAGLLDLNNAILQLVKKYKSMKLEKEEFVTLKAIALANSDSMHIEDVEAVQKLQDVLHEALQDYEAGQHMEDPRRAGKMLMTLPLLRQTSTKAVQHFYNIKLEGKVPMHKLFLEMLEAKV
Chain of Oxysterols receptor LXR-beta (Homo sapiens) (P55055 whole entry, looked up, the tested form may be a part): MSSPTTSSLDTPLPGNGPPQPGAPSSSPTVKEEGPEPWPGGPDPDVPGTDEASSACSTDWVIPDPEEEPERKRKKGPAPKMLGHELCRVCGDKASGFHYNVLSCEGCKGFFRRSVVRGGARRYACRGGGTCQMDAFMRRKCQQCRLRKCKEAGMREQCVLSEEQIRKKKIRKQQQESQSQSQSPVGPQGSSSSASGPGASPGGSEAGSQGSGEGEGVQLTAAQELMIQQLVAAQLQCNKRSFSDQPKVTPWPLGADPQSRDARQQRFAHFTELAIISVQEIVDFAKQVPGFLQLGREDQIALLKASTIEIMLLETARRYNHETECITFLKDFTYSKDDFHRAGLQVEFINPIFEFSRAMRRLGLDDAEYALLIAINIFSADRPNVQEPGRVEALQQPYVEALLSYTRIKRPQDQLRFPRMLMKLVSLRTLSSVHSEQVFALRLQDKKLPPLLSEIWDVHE
Chain of Nuclear receptor subfamily 4 group A member 2 (Homo sapiens) (P43354 whole entry, looked up, the tested form may be a part): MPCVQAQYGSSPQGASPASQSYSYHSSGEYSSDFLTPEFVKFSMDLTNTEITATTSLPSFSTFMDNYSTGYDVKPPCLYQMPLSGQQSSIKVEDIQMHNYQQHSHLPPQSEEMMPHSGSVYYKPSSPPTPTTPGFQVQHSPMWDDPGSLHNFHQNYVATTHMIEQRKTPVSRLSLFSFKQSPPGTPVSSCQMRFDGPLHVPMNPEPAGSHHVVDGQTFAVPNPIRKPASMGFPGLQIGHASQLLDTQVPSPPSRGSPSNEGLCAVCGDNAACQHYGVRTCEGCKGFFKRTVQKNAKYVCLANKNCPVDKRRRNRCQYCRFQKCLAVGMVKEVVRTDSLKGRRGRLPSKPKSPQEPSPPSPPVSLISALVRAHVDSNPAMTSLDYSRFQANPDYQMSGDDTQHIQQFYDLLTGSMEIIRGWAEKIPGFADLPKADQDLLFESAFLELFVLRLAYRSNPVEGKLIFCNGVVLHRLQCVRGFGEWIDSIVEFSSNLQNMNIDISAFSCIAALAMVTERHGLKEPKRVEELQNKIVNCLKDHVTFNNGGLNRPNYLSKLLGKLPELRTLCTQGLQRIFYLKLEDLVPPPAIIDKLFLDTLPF

As to `Nc1ccc(Cl)cc1`, the outcome in test [1], in test [2], in test [3], in [4], in test [5] and in test [6] was inactive. Moreover, the molecule was classed as inactive in test [7], in [8] and in test [9].

`O=S1(=O)OCC2C(CO1)C1(Cl)C(Cl)=C(Cl)C2(Cl)C1(Cl)Cl` (centres undefined): the AC50 is 11.6 µM (active) in [1] and 167 µM (active) in test [5]. Also, the outcome in test [2], in test [3], in test [10], in test [4], in [11] and in [12] was inactive. In addition, the result in test [7] and in [8] was inactive.

Consider `O=P(OCC(Br)CBr)(OCC(Br)CBr)OCC(Br)CBr` (centres undefined), for which the call in test [1], in [2], in test [3], in [4], in test [13] and in [7] was inactive. In addition, the half-maximal activity concentration (AC50) in test [5] is 8.88 µM (active).

`CCOP(=S)(OCC)SCSCC`: the molecule was classed as inactive in test [1], in test [2], in [3], in [5], in test [11] and in test [12]. Besides, the result in test [7] was inactive. Also, the results for the AC50 in test [14] and in test [4] were 35.4 µM (active) and 27.4 µM (active), respectively.

As to `Cc1ccc2c(c1N)C(=O)c1ccccc1C2=O`, the molecule was called inactive in test [1], in test [2], in test [3], in test [10], in test [15] and in test [5]. Moreover, the outcome in [16], in test [17], in test [11], in [12] and in [8] was inactive. Further, the half-maximal activity concentration (AC50) in test [4] was 4.04 µM (active).

`O=[N+]([O-])c1ccccc1`: the molecule was classed as inactive in [1], in test [2], in [3], in [5], in test [18] and in test [7]. Moreover, the AC50 in [4] is 19.8 µM (active).

On to `Cc1ccc(C(=O)Cl)cc1`, for which the molecule was called inactive in [1], in [2], in [3], in test [14], in test [15] and in test [5]. Also, the result in [6], in test [17], in test [11], in test [19], in test [7] and in test [8] was inactive.

On to `O=C(O)C(Cl)Cl`, for which the call in test [1], in test [2], in test [3], in test [5], in test [6] and in test [11] was inactive. The outcome in [20] and in [7] was inactive.
